This is an account of results in PubChem BioAssay AID1211 (NMMLSC, 2008).

A number with no mark means an inactive call. How the calls were made is not given here.

In the experiment the target is Estrogen receptor (Homo sapiens) (UniProt P03372). Briefly: displacement of fluorescent estrogen from ERalpha – cell-based, Cos7 ERalpha-GFP, flow cytometry, primary screen (AID 1211).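 Further: 0% = DMSO vehicle wells and 100% = no E2-Alexa633 signal left.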 Particulars: fluorescent ligand competition, at 10 µM, hits give high values. Background: A flow cytometer gives signals particle by particle.
Estrogen receptor (Homo sapiens), sequence (P03372 whole entry, looked up): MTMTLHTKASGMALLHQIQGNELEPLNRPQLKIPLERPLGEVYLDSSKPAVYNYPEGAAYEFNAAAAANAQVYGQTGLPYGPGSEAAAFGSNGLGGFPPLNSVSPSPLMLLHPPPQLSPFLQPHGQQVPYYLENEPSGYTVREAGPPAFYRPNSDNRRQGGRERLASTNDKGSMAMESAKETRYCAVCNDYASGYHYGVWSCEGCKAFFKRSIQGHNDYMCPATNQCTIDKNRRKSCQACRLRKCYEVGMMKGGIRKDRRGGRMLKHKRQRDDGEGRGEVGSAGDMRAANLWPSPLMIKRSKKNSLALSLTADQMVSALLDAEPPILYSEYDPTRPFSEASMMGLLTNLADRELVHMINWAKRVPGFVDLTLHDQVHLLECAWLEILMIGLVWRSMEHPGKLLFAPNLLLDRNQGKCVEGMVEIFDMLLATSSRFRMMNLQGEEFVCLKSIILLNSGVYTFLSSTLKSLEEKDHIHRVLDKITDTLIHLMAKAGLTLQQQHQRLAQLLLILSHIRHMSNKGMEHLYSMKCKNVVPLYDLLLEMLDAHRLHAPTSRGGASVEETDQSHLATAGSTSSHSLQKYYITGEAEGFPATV

For the compound `COc1cccc(C2Nc3c(F)cc(Br)cc3C3C=CCC32)c1OC` (configuration not stated), the inhibition of ligand binding is 60%.
For `O=C1CC(c2ccncc2)c2cc3c(cc2N1)OCCO3` (configuration not stated), the inhibition of ligand binding is 0%.
The same measure for `CCCOc1cc(OCCC)c2c3c(c(=O)oc2c1)CCCC3`: 3%.
The result for `CCOc1cc2c(c([N+](=O)[O-])c1)NC(c1ccc(Br)cc1)C1CC=CC21` (configuration not stated) reads 0%; that for `CC1CCC2(C)c3[nH]c4ccccc4c3CCN2C1=O` (configuration not stated), 0%; that for `CCc1cc2c3c(c(=O)oc2cc1OCC(=O)OC)CCCC3`, 3%.
The same measure for `CCCCc1cc(=O)oc2c(C)c(O)ccc12`: 0%; for `CCCCCCc1cc2c3c(c(=O)oc2cc1OCC(=O)O)CCCC3`: 1%; for `Cc1nc2ccccc2n1-c1cc(C(C)(C)C)c(O)c(C(C)(C)C)c1`: 9%.
Regarding `COc1ccc(NS(=O)(=O)c2ccc3c(c2)[C@H]2C=CC[C@H]2[C@@H](c2ccc(F)cc2)N3)cc1`, the inhibition of ligand binding is 14%.
The result for `COc1cc([N+](=O)[O-])cc2c1NC(c1ccccc1Cl)C1CC=CC21` (configuration not stated) reads 0%; that for `COc1cc(O)c2c(=O)c3c(OC)c(O)ccc3oc2c1`, 63%; that for `CC(=O)N1c2ccc3ccccc3c2C2C=CCC2C1c1ccc(Br)cc1` (configuration not stated), 48%.
The result for `O=C(Oc1cccc(-c2cnc3ccccc3n2)c1)c1ccco1` reads 12%; that for `COc1ccc(-n2cc3c(c(C#N)c2=N)CC(C)(C)CC3=O)cc1`, 29%; that for `Cc1nn(-c2ccc(Cl)cc2)c2sc(C(=O)N3CCN(c4ccccn4)CC3)cc12`, 50%.
The same measure for `COc1cc(/C=N/N2CCN(C3c4ccccc4-c4ccccc43)CC2)cc(OC)c1O`: 0%.
